Screening data deposited in PubChem BioAssay by National Center for Advancing Translational Sciences (NCATS).
DT40 TDP1 CPT: DT40-hTDP1 cell growth loss with CPT | chicken DT40 Tdp1-/-;hTDP1 cells + 20 nM CPT, ATP luminescence, 48 h | AID 686979 | Potency, µM (series often up to 46.2 µM), hits mostly inhibitors | hit rate 12% among 420,000; also: nearly all actives have a fitted effect of over 55% in size
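Chicken DT40 Tdp1-/- cells stably complemented with human TDP1 were seeded at 400 cells/well in medium containing 20 nM camptothecin, exposed to pin-transferred compounds, and grown at 37 °C for at least 48 hr. Viability was read as ATP luminescence.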
KB-V1 MDR tox: kills drug-selected multidrug resistant KB-V1 cells. KB-V1 MDR cells viability, CellTiter-Glo, 72 h. Potency, µM (doses to about 46.1 µM), usual class: cytotoxic. hit rate 3.4% among 400,000. AID 1347076; also: nearly all actives have a fitted effect of over 60% in size
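Following 72 h at 37 degrees C with compound, KB-V1 cell viability was read by CellTiter-Glo luminescence, medium being phenol-red-free DMEM plus 10% FBS; concentration-response parameters came from normalized, curve-fitted qHTS data.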
HT1080 IDH1KD tx: HT-1080 IDH1 knockdown cell toxicity (counter line). hit rate 2% among 360,000. Potency, µM (doses to about 46.1 µM), actives largely listed as cytotoxic. AID 686971. HT-1080 IDH1 knockdown viability, ATP luminescence, 48 h
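Using the IDH1-knockdown HT-1080 line run in the same batch and compound series as the NT line, viability after 48 h at 37 °C was determined by CellTiter-Glo luminescence and expressed as % activity.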
KB-3-1 cytotox: KB-3-1 parental cell cytotoxicity | KB-3-1 viability, CellTiter-Glo ATP luminescence, 72 h | Potency, µM (doses to about 46.1 µM), most hits filed as cytotoxic | hit rate 1.4% among 400,000 | AID 1347075; also: nearly all actives have a fitted effect of over 60% in size
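Screening of KB-3-1 cells (DMEM, 10% FBS, phenol-red free) ran from lowest to highest compound concentration; after 72 h at 37 °C viability was read luminescently and curves fitted.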
DT40 TDP1 no CPT: qHTS for Inhibitors of human tyrosyl-DNA phosphodiesterase 1 (TDP1): qHTS in cells in absence of CPT; DT40 Tdp1-/- hTDP1 cells, no CPT, ATP luminescence, 48 h; Potency, µM (titrated, usually from 46.2 µM), usual class: inhibitors; hit rate 15% among 420,000; also: nearly all actives have a fitted effect of over 55% in size
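Growth of hTDP1-complemented DT40 Tdp1-knockout cells is measured by ATP luminescence after at least 48 hr compound exposure at 37 °C, with DMSO substituting for the 20 nM CPT used in the parallel screen.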
HT1080NT lethal: kills 2HG-producing HT-1080-NT fibrosarcoma cells | hit rate 1.6% among 360,000 | Potency, µM (highest dose often 46.1 µM), usual class: cytotoxic | HT-1080-NT fibrosarcoma viability, CellTiter-Glo ATP luminescence, 48 h;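 also: NT is the 2HG producing partner of a matched IDH1 knockdown line; nearly all actives have a fitted effect of over 55% in size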
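Viability of the 2HG-overproducing fibrosarcoma line after 48 hours of compound exposure at 37 degrees C was determined by luminescence with CellTiter-Glo, and concentration-effect curves were then fitted and categorized.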
Hits are given with their value; . = inactive; ? = inconclusive; / = not tested or not shown; [ ] = remark or other dose. A selection: hits, their analogues and other compounds. The true share with any hit is near 19%. Calls follow the shape of the dose curve; as a rule, active = well fitted curve in the direction sought with a large enough effect; inconclusive = small, poorly fitted or top-dose-only effect, or another doubt; inactive = no such curve, though single readings can be large; an effect the other way counts as inactive or inconclusive.

SMILES | DT40 TDP1 CPT | KB-V1 MDR tox | HT1080 IDH1KD tx | KB-3-1 cytotox | DT40 TDP1 no CPT | HT1080NT lethal
CC(=O)CSc1ncnc2nc[nH]c12 | . | . | . | . | . | .
CC1=CCC2C(=O)N(c3cccc(C(=O)Nc4ccccc4Cl)c3)C(=O)C2C1 (centres undefined) | . | / | . | / | . | .
Cn1c(=O)[nH]c(=O)c2c1nc(N1CCCCC1)n2CCCSc1nc2ccccc2s1 | 13µM | . | . | . | 13µM | .
COC(=O)c1ccc(COc2ccc(/C=N/Nc3nc(C)cc(=O)[nH]3)cc2)cc1 | . | . | . | . | . | .
O=Cc1ccc(N2CCOCC2)cc1 | . | . | / | . | . | /
CC(C)(C)OC(=O)N1CCC(c2c(C(=O)NCC3CCN(C4CCCC4)C3)cnn2-c2cccc(Cl)c2)CC1 (centres undefined) | ? | . | 18µM | . | ? | ?
COc1ccc(CNCc2ccc(C(=O)O)s2)cc1 | . | . | / | . | . | /
Cc1cccc(CSCCNC(=O)Nc2ccccc2)c1 | . | . | . | . | ? | .
Cc1ccc(C)c2c1CCC(=Cc1ccccc1[N+](=O)[O-])C2=O | ? | . | . | . | ? | .
Cc1ccc(S(=O)(=O)N2CCC(C(=O)Nc3ccc(S(=O)(=O)N4CCCC4)cc3)CC2)cc1C | ? | . | . | . | 18.4µM | .
O=C(CSc1nnc(N2CCCC2)n1-c1cccc(Cl)c1)N1CCN(c2ccccn2)CC1 | ? | ? | . | . | 21µM | .
Nc1ccc(N2CCCCC2)c(S(=O)(=O)Nc2ccccc2Cl)c1 | . | . | . | . | . | .
CCCc1ccc(C(=O)/C=C/N(C)C)cc1 | . | . | . | . | . | .
CC1OC(CC(=O)O)CC2=C1C(=O)c1c(O)cccc1C2=O (centres undefined) | 0.1µM | 2.9µM | 0.26µM | 3.7µM | 0.065µM | 1.3µM
CCOC(=O)c1ccc(COC(=O)c2ccc3c(c2)-c2ccccc2C3=O)cc1 | . | 15µM | . | . | ? | .
COc1ccc(Cl)cc1NC(=O)COC(=O)CC(C)(C)CC1=NS(=O)(=O)c2ccccc2N1 | ? | . | / | ? | 21µM | /
COCCn1c(SCC(=O)N2CCCc3ccccc32)nc2ccccc2c1=O | ? | ? | . | . | 16.4µM | .
Cc1ccc(N(Cc2cccs2)C(=O)c2ccccc2[N+](=O)[O-])cc1 | 15µM | / | / | / | 9.2µM | /
O=C(CNC(=O)Cc1ccccc1)NCc1cccs1 | . | . | . | . | . | .
Cc1ccc(S(=O)(=O)CCC(=O)c2ccc(F)cc2)cc1 | 4.11µM | . | ? | . | 2.59µM | ?
O=C(NC1CCCC1)C(c1ccccc1)n1c(-c2cccs2)nc2ccccc21 (centres undefined) | ? | ? | . | ? | ? | .
O=C(CCc1nc(-c2ccccc2F)no1)NC1CCCCCC1 | ? | 16µM | .[9.24 µM] | ? | 29µM | .
Cc1cccc(C)c1NC(=O)C(c1ccccc1OC(F)(F)F)N1CCN(c2ccc(F)cc2)CC1 (centres undefined) | ? | . | . | . | ? | .
CCCN=C1N(CC)C[C@@H]2[C@@H]3C(=O)N(Cc4ccccc4)C(=O)[C@@H]3[C@](Cc3ccccc3)(C(=O)OC)N12 | . | . | . | . | . | .
CC(C)CCNC(=O)Cn1c2c(c(-c3ccccc3Cl)cc1=O)CCC2 | . | . | . | . | ? | .
SMILES | DT40 TDP1 CPT | KB-V1 MDR tox | HT1080 IDH1KD tx | KB-3-1 cytotox | DT40 TDP1 no CPT | HT1080NT lethal
O=C(Cn1cc2ccccc2n1)N1CCOc2ccc(C(O)C3CCCCC3)cc2C1 (centres undefined) | .[9.04 µM] | / | / | / | ? | /
CSc1ccc(-c2cc3c(c4c2ccn4C)C2CCC3O2)cc1 (centres undefined) | ? | . | . | . | ? | .
Cc1ccc(CNC(=O)C2CCCN(S(=O)(=O)c3ccc4c(ccn4C)c3)C2)cc1 (centres undefined) | . | . | / | . | . | /
CC(=O)NCCNc1nc(NC(C)C)nc2cc(-c3ccccc3)sc12 | 23µM | . | . | . | ? | .
COc1ccc(OC)c(C(O)c2ncc(-c3cccc4ccccc34)[nH]2)c1 (centres undefined) | 18µM | . | . | . | 26µM | .
COc1ccc(OC)c(C(O)c2ncc(-c3ccccc3Cl)[nH]2)c1 (centres undefined) | . | . | . | . | . | .
Cc1ccc(S(=O)(=O)CC(C)(O)CS(=O)(=O)c2ccc(C)cc2)cc1 | . | . | . | . | . | .
Cc1ccccc1OCCCn1c(CO)nc2ccccc21 | ? | ? | . | ? | 18µM | .
CCOC(=O)c1ccccc1NC(=O)CSc1cn(CC(=O)N2CCOCC2)c2ccccc12 | . | / | / | / | . | /
Cc1ccc(N(Cc2cc3ccc(C)cc3[nH]c2=O)C(=O)c2cccs2)cc1 | . | . | . | . | . | .
COc1ccc(/C=C/C(=O)Nc2ccc(OC)nc2)cc1 | . | . | . | ? | ? | .
Cc1ccc(CNC(=O)COC(=O)Cc2ccc(-c3ccccc3)cc2)cc1 | ? | ? | . | . | ? | .
COc1ccc(NC(=O)Cn2nnc(-c3nc(-c4ccncc4)no3)c2N)cc1OC | . | / | / | / | . | /
COc1ccc(C#Cc2cccc(-c3nc(C(=O)NCCCN4CCOCC4)cc4c3[C@H](CCO)N(S(=O)C(C)(C)C)C4)c2)cc1OC (some centres undefined) | ? | ? | ? | . | 23µM | ?
CCOC(=O)c1c(NC(=O)c2ccc(S(=O)(=O)N(CC(C)C)CC(C)C)cc2)sc2c1CCN(CC)C2 | 8.2µM | . | / | . | 16.4µM | /
Cc1cc(NS(=O)(=O)c2cn(C)c(C)n2)ccc1Br | ? | . | / | ? | . | /
COc1cccc(CN2CCC2(C)C(=O)Nc2cccc(Oc3ccccc3)c2)c1OC (centres undefined) | 23.1µM | ? | ? | . | 20.6µM | .
Cc1ccc(NC(=O)Nc2ccccc2)nc1 | . | . | . | . | . | .
Cc1ccccc1Cn1c(CCCNC(=O)C2CCCCC2)nc2ccccc21 | 18µM | . | / | . | 15µM | /
Nc1c(-c2nc(-c3ccccc3Cl)no2)nnn1-c1ccccc1C(F)(F)F | . | . | / | . | . | /
CC(C)C[C@H]1CN([C@@H](Cc2ccc(O)cc2)CN2CCC[C@@H]2CN2C(=S)NC[C@@H]2Cc2ccccc2)C(=S)N1CCc1ccccc1 | 6.5µM | ? | . | . | 6.5µM | .
